From PubChem BioAssay (NCI) come the findings set out here.

Compounds without any hit were thinned out: in the full panel of roughly 79,000, 15% have a hit. Unmarked numbers belong to inactive results. Activity calls are given as the source filed them. Rule as the data show it: active = growth inhibition above about 70%; inactive = the rest.

Assay [1] can be described thus: NCI Yeast Anticancer Drug Screen. Data for the rad50 strain (AID 155).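 Also: 0% = growth of vehicle-only cultures of the same strain.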 The settings on record: S. cerevisiae rad50 strain growth inhibition, stronger effect = higher value. Put shortly:
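DNA repair mutant yeast, compound exposure, growth read-out; inhibition is taken relative to vehicle.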

The nature of assay [2]: NCI Yeast Anticancer Drug Screen. Data for the mec2-1 strain (AID 157). The following applies: S. cerevisiae mec2-1 strain, stronger effect = higher value. Put shortly: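 Vehicle-treated cultures served as reference for growth inhibition of compound-exposed mec2-1 yeast.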
Assay [3] can be described thus: NCI Yeast Anticancer Drug Screen. Data for the sgs1 mgt1 strain (AID 161).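 Also: 0% = growth of cultures given vehicle only.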 The following applies: S. cerevisiae sgs1 mgt1 strain, stronger effect = higher value. Put shortly:
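Inhibition of yeast growth, normalised to vehicle-treated controls, is reported for a strain bearing genetic alterations in DNA damage repair.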

Assay [4] can be described thus: NCI Yeast Anticancer Drug Screen. Data for the cln2 rad14 strain (AID 165).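 Also: 0% = growth equal to vehicle treated cultures.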 The following applies: S. cerevisiae cln2 rad14 strain, stronger effect = higher value. Put shortly: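 Each compound was tested on cln2 rad14 yeast. Inhibition of growth was calculated against vehicle-exposed controls.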
Assay [5] can be described thus: NCI Yeast Anticancer Drug Screen. Data for the bub3 strain (AID 167). The settings on record: S. cerevisiae bub3 mutant strain, stronger effect = higher value. Put shortly: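 In this screen, a yeast mutant lacking normal mitotic checkpoint function is challenged with compound. Relative growth versus vehicle gives the inhibition value.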
A short description of assay [6]: NCI Yeast Anticancer Drug Screen. Data for the mlh1 rad18 strain (AID 175). The settings on record: S. cerevisiae mlh1 rad18 strain growth inhibition, stronger effect = higher value. Summed up: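 Vehicle-treated cultures served as the reference for growth inhibition in a yeast strain carrying DNA damage repair alterations exposed to each compound.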
[7] abbreviates: at 5.0 µM (retest, dose inferred, filed as 0.5).
Where [8] appears, read: at 50.0 µM (retest, dose inferred, filed as 5.0).

As for `COc1ccc(CN=C(N)N)c2ccccc12`, the growth inhibition in assay [1] (setting [7]) is 5%; in assay [1] (setting [8]) it was 7%; in assay [1] (at 50.0 µM) it was -29.9%; in assay [2] (setting [7]), 2%; in assay [2] (setting [8]) it was 5%; in assay [2] (at 50.0 µM) it was -24.4%. The growth inhibition in assay [3] (setting [7]) is -6%; in assay [3] (setting [8]) it was -1%; in assay [3] (at 50.0 µM), -15.7%; in assay [4] (setting [7]), 31%; in assay [4] (setting [8]), 31%; in assay [4] (at 50.0 µM), -3%. Further, the growth inhibition was -22% in assay [5] (setting [7]); -23% in assay [5] (setting [8]); -32.5% in assay [5] (at 50.0 µM); 13% in assay [6] (setting [7]); 10% in assay [6] (setting [8]); -5.45% in assay [6] (at 50.0 µM).

Turning to `O=C(Nc1ccc(S(=O)(=O)NC2CCCCC2)cc1)OC1CCCCC1`, the growth inhibition in assay [1] (setting [7]) is 14%; in assay [1] (setting [8]), 95% (active); in assay [1] (at 50.0 µM), 92.9% (active); in assay [2] (setting [7]) it was 30%; in assay [2] (setting [8]), 98% (active); in assay [2] (at 50.0 µM) it was 93.4% (active). In addition, the growth inhibition in assay [3] (setting [7]) was 66%; in assay [3] (setting [8]), 92% (active); in assay [3] (at 50.0 µM), 94.3% (active); in assay [4] (setting [7]) it was -10%; in assay [4] (setting [8]) it was 93% (active); in assay [4] (at 50.0 µM) it was 93.7% (active). Moreover, the growth inhibition was 10% in assay [5] (setting [7]); 95% (active) in assay [5] (setting [8]); 92.3% (active) in assay [5] (at 50.0 µM); 11% in assay [6] (setting [7]); 95% (active) in assay [6] (setting [8]); 94% (active) in assay [6] (at 50.0 µM).

For the compound `Cc1ccc(/C=C2\CN(C)CC3=C2NC(=S)NC3c2ccc(C)cc2)cc1` (stereo not drawn), the growth inhibition is 31% in assay [1] (setting [7]); 40% in assay [1] (setting [8]); 30.2% in assay [1] (at 50.0 µM); 18% in assay [2] (setting [7]); 54% in assay [2] (setting [8]); 4.2% in assay [2] (at 50.0 µM). Besides, the growth inhibition was -31% in assay [3] (setting [7]); 21% in assay [3] (setting [8]); 30.6% in assay [3] (at 50.0 µM); 18% in assay [4] (setting [7]); 33% in assay [4] (setting [8]); 16.7% in assay [4] (at 50.0 µM). In addition, the growth inhibition in assay [5] (setting [7]) is -10%; in assay [5] (setting [8]), 44%; in assay [5] (at 50.0 µM), 20.1%; in assay [6] (setting [7]), 26%; in assay [6] (setting [8]), 48%; in assay [6] (at 50.0 µM), 58.3%.

As to `Clc1ccc(-c2noc(CN3CCCCC3)n2)cc1`, the growth inhibition in assay [1] (setting [7]) is 10%; in assay [1] (setting [8]), 38%; in assay [1] (at 50.0 µM) it was 66%; in assay [2] (setting [7]), 0%; in assay [2] (setting [8]), 24%; in assay [2] (at 50.0 µM) it was 15.2%. Further, the growth inhibition in assay [3] (setting [7]) was 2%; in assay [3] (setting [8]), 62%; in assay [3] (at 50.0 µM), 49.6%; in assay [4] (setting [7]), -7%; in assay [4] (setting [8]) it was 21%; in assay [4] (at 50.0 µM) it was 73.3% (active). In addition, the growth inhibition in assay [5] (setting [7]) is -1%; in assay [5] (setting [8]) it was 25%; in assay [5] (at 50.0 µM) it was 71.9% (active); in assay [6] (setting [7]), -4%; in assay [6] (setting [8]) it was 24%; in assay [6] (at 50.0 µM), 67.3%.

On to `N#CCC1CC(=O)c2[nH]c3ccccc3c2C1` (stereo not drawn), for which the growth inhibition in assay [1] (setting [7]) was -157%; in assay [1] (setting [8]), -137%; in assay [1] (at 50.0 µM) it was 8.85%; in assay [2] (setting [7]) it was -49%; in assay [2] (setting [8]), -54%; in assay [2] (at 50.0 µM), 7.7%. Besides, the growth inhibition in assay [3] (setting [7]) is -64%; in assay [3] (setting [8]), -63%; in assay [3] (at 50.0 µM) it was 10%; in assay [4] (setting [7]), -54%; in assay [4] (setting [8]) it was -74%; in assay [4] (at 50.0 µM), 28%. Also, the growth inhibition in assay [5] (setting [7]) is -62%; in assay [5] (setting [8]) it was -70%; in assay [5] (at 50.0 µM) it was -15.9%; in assay [6] (setting [7]) it was -123%; in assay [6] (setting [8]), -121%; in assay [6] (at 50.0 µM) it was 10.4%.

As to `c1ccc2c(c1)Nc1cc3ccccc3cc1N2`, the growth inhibition in assay [1] (setting [7]) was 41%; in assay [1] (setting [8]) it was 91% (active); in assay [1] (at 50.0 µM), 74% (active); in assay [2] (setting [7]), 30%; in assay [2] (setting [8]), 61%; in assay [2] (at 50.0 µM) it was 43.1%. Further, the growth inhibition in assay [3] (setting [7]) was 11%; in assay [3] (setting [8]) it was 47%; in assay [3] (at 50.0 µM), 36.3%; in assay [4] (setting [7]), -9%; in assay [4] (setting [8]), 41%; in assay [4] (at 50.0 µM), 22.9%. Besides, the growth inhibition in assay [5] (setting [7]) is 39%; in assay [5] (setting [8]), 80% (active); in assay [5] (at 50.0 µM), 43.1%; in assay [6] (setting [7]) it was 37%; in assay [6] (setting [8]), 75% (active); in assay [6] (at 50.0 µM), 61.6%.
